Records with an inconclusive call do not appear. Active and inactive are the calls of the source. The call rests on the fitted dose curve; in most records, active means well fitted curve in the direction sought with a large enough effect; inconclusive means small, poorly fitted or top-dose-only effect, or another doubt; inactive means no such curve, though single readings can be large; an effect the other way counts as inactive or inconclusive.
Biological target: DNA repair nuclease/redox regulator APEX1 (Homo sapiens) (UniProt P27695)
Sequence (P27695 whole entry, looked up): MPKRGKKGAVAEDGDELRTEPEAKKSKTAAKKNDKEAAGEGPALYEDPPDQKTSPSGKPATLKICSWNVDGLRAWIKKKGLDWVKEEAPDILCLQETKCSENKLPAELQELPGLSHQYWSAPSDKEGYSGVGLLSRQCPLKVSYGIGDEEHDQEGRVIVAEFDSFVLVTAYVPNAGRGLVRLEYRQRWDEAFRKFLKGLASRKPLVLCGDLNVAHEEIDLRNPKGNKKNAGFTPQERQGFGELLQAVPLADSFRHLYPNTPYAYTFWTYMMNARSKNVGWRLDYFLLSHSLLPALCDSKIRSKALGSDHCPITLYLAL
Assay: qHTS Validation Assay for Inhibitors of the Human Apurinic/apyrimidinic Endonuclease 1 (APE1) (AID 1705;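 further: TAMRA fluorescence gain over two minutes as APE1 cuts a quenched THF abasic duplex; on the % scale 0 is the no-effect control and ±100 the full control effect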)
Settings: purified APE1 endonuclease activity, fluorescence, titration; series mostly up to 57.1 µM; activity change, negative = inhibition: at the top concentration
How it was run: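 Activity read as rising fluorescence (598 nm emission, 525 nm excitation) from incision of a TAMRA/BHQ-2 duplex carrying a THF abasic site (50 nM). Compound and enzyme sat 15 min at RT before substrate start; signal change between first and third 60-s reads.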

Compound | activity change, negative = inhibition
CC(=O)[C@H]1CC[C@H]2[C@@H]3CCC4=CC(=O)CC[C@]4(C)[C@H]3CC[C@]12C | 1.1% (inactive)
NC(=O)c1cccc(N)c1 | -3.26% (inactive)
CC(C)(C)NC(=O)[C@H]1CC[C@H]2[C@@H]3CC[C@H]4NC(=O)C=C[C@]4(C)[C@H]3CC[C@]12C | 2.49% (inactive)
Cc1ccc(S(=O)(=O)N[C@@H](Cc2ccccc2)C(=O)CCl)cc1 | -10.3% (inactive)
COc1cc2ncnc(Nc3cccc(Cl)c3)c2cc1OC | -14.2% (inactive)

Test system: not listed separately
Assay: Counterscreen for APE1 Inhibitors: Fluorescent Dye Displacement Validation Assay (AID 1707);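 further: plate controls were ThO with dsDNA and no compound for no effect and ThO without dsDNA for full effect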
Settings: fluorescent dye displacement from DNA; series mostly up to 57.1 µM; activity change, negative = inhibition: at the top concentration
How it was run: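 ThO 250 nM + dsDNA 50 nM (THF abasic site, 5'-TAMRA), Tris-HCl pH7.5/50mM NaCl/2 mM MgCl2/0.01% Tween-20; compounds pin-transferred; ex 480/em 540 nm endpoint. Neutral = no compound; no-DNA ThO wells = negative control.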

Compound | activity change, negative = inhibition
CC(=O)[C@H]1CC[C@H]2[C@@H]3CCC4=CC(=O)CC[C@]4(C)[C@H]3CC[C@]12C | -1.94% (inactive)
NC(=O)c1cccc(N)c1 | 2.02% (inactive)
CC(C)(C)NC(=O)[C@H]1CC[C@H]2[C@@H]3CC[C@H]4NC(=O)C=C[C@]4(C)[C@H]3CC[C@]12C | 0.705% (inactive)
Cc1ccc(S(=O)(=O)N[C@@H](Cc2ccccc2)C(=O)CCl)cc1 | -0.221% (inactive)
Nc1nc(N)c2nc(CNc3ccc(C(=O)NC(CCC(=O)O)C(=O)O)cc3)cnc2n1 (centres undefined) | -2.42% (inactive)

Biological target: Endonuclease 4 (Escherichia coli (strain K12)) (UniProt P0A6C1)
Assay: Counterscreen for APE1 Inhibitors: qHTS Validation Assay for Inhibitors of Endonuclease IV (AID 1708); further: on the % scale 0 is the no-effect control and ±100 the full control effect
Settings: E. coli endonuclease IV, DNA cleavage fluorescence; series mostly up to 57.1 µM; activity change, negative = inhibition: at the top concentration
How it was run: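 2 nM enzyme was preincubated with compounds for 15 min at room temperature in 50 mM Tris-HCl pH 7.5, 50 mM NaCl, 2 mM MgCl2, 1 mM DTT, 0.01% Tween-20. 50 nM THF-abasic TAMRA/BHQ-2 duplex substrate started the reaction.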

Compound | activity change, negative = inhibition
CC(=O)[C@H]1CC[C@H]2[C@@H]3CCC4=CC(=O)CC[C@]4(C)[C@H]3CC[C@]12C | -10.4% (inactive)
NC(=O)c1cccc(N)c1 | -7.79% (inactive)
CC(C)(C)NC(=O)[C@H]1CC[C@H]2[C@@H]3CC[C@H]4NC(=O)C=C[C@]4(C)[C@H]3CC[C@]12C | 3.78% (inactive)
COc1cc2ncnc(Nc3cccc(Cl)c3)c2cc1OC | -11.2% (inactive)

Test system: not listed separately
Assay: qHTS for differential inhibitors of proliferation of Plasmodium falciparum line 7G8 (AID 1815);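 further: parasite growth measured after three days of incubation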; further: potency means the concentration at half of the fitted maximal effect;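 on activity change, negative = inhibition: plate controls were vehicle wells for no effect and reference inhibitor wells for full effect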
Settings: Plasmodium falciparum 7G8 proliferation inhibition; series mostly up to 28.7 µM; activity change, negative = inhibition: at the top concentration

Compound | activity change, negative = inhibition | Potency
NC(=O)c1cccc(N)c1 | -4.84% (inactive) | –
CC(C)(C)NC(=O)[C@H]1CC[C@H]2[C@@H]3CC[C@H]4NC(=O)C=C[C@]4(C)[C@H]3CC[C@]12C | – | 10 µM (active)
COc1cc2ncnc(Nc3cccc(Cl)c3)c2cc1OC | – | 8.91 µM (active)
Nc1nc(N)c2nc(CNc3ccc(C(=O)NC(CCC(=O)O)C(=O)O)cc3)cnc2n1 (centres undefined) | -8.59% (inactive) | –

Test system: not listed separately
Assay: qHTS for differential inhibitors of proliferation of Plasmodium falciparum line 3D7 (AID 1876); further: potency means the concentration at half of the fitted maximal effect;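 on activity, negative = inhibition: parasite growth measured after three days of culture; 0% = vehicle wells and -100% = reference inhibitor wells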
Settings: P. falciparum 3D7 proliferation inhibition; series mostly up to 28.7 µM; activity, negative = inhibition: at the top concentration

Compound | activity, negative = inhibition | Potency
NC(=O)c1cccc(N)c1 | -9.61% (inactive) | –
COc1cc2ncnc(Nc3cccc(Cl)c3)c2cc1OC | – | 2.51 µM (active)
Nc1nc(N)c2nc(CNc3ccc(C(=O)NC(CCC(=O)O)C(=O)O)cc3)cnc2n1 (centres undefined) | -0.221% (inactive) | –

Test system: not listed separately
Assay: qHTS for differential inhibitors of proliferation of Plasmodium falciparum line D10 (AID 1877);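 further: parasites grown with compound for 72 h before DNA staining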; further: potency means the concentration at half of the fitted maximal effect;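 on activity change, negative = inhibition: plate controls were vehicle wells for no effect and reference inhibitor wells for full effect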
Settings: series mostly up to 28.7 µM; activity change, negative = inhibition: at the top concentration

Compound | activity change, negative = inhibition | Potency
NC(=O)c1cccc(N)c1 | -3.04% (inactive) | –
Cc1ccc(S(=O)(=O)N[C@@H](Cc2ccccc2)C(=O)CCl)cc1 | -21.2% (inactive) | –
COc1cc2ncnc(Nc3cccc(Cl)c3)c2cc1OC | – | 5.62 µM (active)
